# High-throughput results: PubChem BioAssay, Corson Lab, School of Medicine, Indiana University
# The full list was thinned out, with hits kept by preference.
# FECH block = inhibitors of human ferrochelatase, primary screen, biochemical, purified FECH, Ni-mesoporphyrin absorbance; Ferrochelatase, mitochondrial (Homo sapiens), P22830; Ni-mesoporphyrin absorbance 550 nm; calls only at 10 µM (by protocol); hit rate 3.3% among 20,000;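 active = enzyme reaction rate more than 3 SD below the solvent-only control wells on the same plate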;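 note: lower slope than DMSO wells means FECH inhibition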
# Target sequence (P22830 whole entry, looked up): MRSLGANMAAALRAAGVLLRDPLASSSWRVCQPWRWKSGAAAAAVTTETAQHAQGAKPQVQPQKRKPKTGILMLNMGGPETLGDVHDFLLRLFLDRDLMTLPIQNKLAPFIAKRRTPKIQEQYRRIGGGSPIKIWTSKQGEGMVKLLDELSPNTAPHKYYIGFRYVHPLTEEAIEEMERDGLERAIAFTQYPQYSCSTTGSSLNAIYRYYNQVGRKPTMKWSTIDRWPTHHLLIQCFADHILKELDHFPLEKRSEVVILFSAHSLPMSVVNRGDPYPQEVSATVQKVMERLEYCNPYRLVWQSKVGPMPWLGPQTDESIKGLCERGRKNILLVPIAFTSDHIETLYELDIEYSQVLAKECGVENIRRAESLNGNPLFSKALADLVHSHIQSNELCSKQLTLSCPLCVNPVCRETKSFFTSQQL
# The depositor's hits bear a star; i = inactive; + = active, no number.
SMILES,FECH block
CCCc1nc2nc[nH]n2c(=O)c1NC(=O)Nc1ccc(C)c(F)c1,i
Cc1ccc(C2=CC(c3c(F)cccc3Cl)n3nc(NC(=O)c4cccc(Cl)c4)nc3N2)cc1 (centres undefined),i
Cc1ccccc1CN1CCC(CNC(=O)Cn2cncn2)CC1,i
CCn1c(=O)n(Cc2ccccc2C)c(=O)c2cnc(-c3ccc(Cl)cc3)nc21,i
Cc1cc(C)cc(NS(=O)(=O)c2cc(N3C(=O)CCS3(=O)=O)ccc2C)c1,i
Clc1ccccc1CCNc1ncnc2oc3c(c12)CCCC3,+
Cc1ccc(NC(=O)CN2CCN(Cc3ccccc3)S2(=O)=O)cc1,i
CSc1nc(NC2CCCCC2C)c(C#N)c(-c2ccc(Cl)cc2)n1 (centres undefined),i
CCCc1cc(Sc2ccc(NC(=O)c3ccc(OC)c(OC)c3)cc2)n2ncnc2n1,i
Cc1cccc(CN2CCN(CC(=O)Nc3ccc(F)cc3)S2(=O)=O)c1,+
Cc1cccc(C(C)C)c1NC(=O)CN1c2ccc(Br)cc2-c2ccccc2S1(=O)=O,i
CCc1c(C)nc2ncnn2c1Sc1ccc(NC(=O)Nc2ccc(C)cc2C)cc1,i
COc1ccc(N2CCCS2(=O)=O)cc1NC(=O)c1ccc(OC(C)C)cc1,i
CCOc1ccc(NC(=O)Nc2ccc(Sc3c(CC)c(C)nc4ncnn34)cc2)cc1,i
O=C(Nc1nc2n(n1)C(c1ccccc1Cl)C=C(c1ccc(Cl)cc1)N2)c1ccc(F)cc1 (centres undefined),i
CCOC(=O)CNS(=O)(=O)c1cc(N2C(=O)CCS2(=O)=O)ccc1C,+
O=S(=O)(Cc1ccccc1)NCCn1c(-c2ccccc2)nc2cccnc21,i
CC(NCCOc1ccccc1)C(=O)NC1CCCC1 (centres undefined),i
Cc1cccn2c(CC(=O)NCCc3csc(-c4ccncc4)n3)cnc12,i
Cc1ccc(S(=O)(=O)NCCn2c(C(F)(F)F)nc3cccnc32)cc1C,i
O=C(Nc1nc2n(n1)C(c1ccc(Cl)cc1)C=C(c1ccc(Cl)cc1)N2)c1ccco1 (centres undefined),i
Cc1cc(C)cc(-n2c(CN3CCN(S(=O)(=O)c4ccc(F)c(Cl)c4)CC3)nc3cccnc32)c1,i
Cc1ccc(N2C(=O)CCS2(=O)=O)cc1S(=O)(=O)Nc1ccccc1Br,i
Cc1ccc(C(=O)N2CCc3c(c(C(=O)NCc4ccccc4)nn3C)C2)cc1,+
COc1cccc(C(=O)Nc2cccc(OCc3cc(=O)n4ccc(C)cc4n3)c2)c1,i
SMILES,FECH block
O=c1cc(CN2CCc3ccccc3C2)nc2nc(NCc3ccccc3)[nH]n12,i
CCCCN(Cc1nc2nc(C)cc(C)n2n1)C(=O)c1cccc(Cl)c1,i
Cc1cccc(S(=O)(=O)NCc2nc3cccnc3n2C(C)C)c1,i
NS(=O)(=O)c1ccccc1NC(=O)NCc1ccc(F)cc1,+
O=C1CC2(CCN(Cc3ccc4c(c3)Cc3ccccc3-4)CC2)CN1,i
CC(C)CCNC(=O)c1nc[nH]c1C(=O)NCC1CC1,i
CCOC(=O)c1c(NC(=O)c2sc3ccccc3c2Cl)sc2c1CCN(C)C2,i
Cc1ccc(C(C)NC(=O)CN(Cc2cnn(C)c2)C2CC2)cc1 (centres undefined),i
CCOC(=O)C1CCN(S(=O)(=O)c2cc(N3C(=O)CCS3(=O)=O)ccc2OC)CC1,i
Cc1cc(C)c(S(=O)(=O)Nc2cnc(N3CCC(N4CCCCC4)CC3)c(C(=O)O)c2)c(C)c1,i
Cc1ccc(-c2nc3cccnc3n2CCNS(=O)(=O)c2ccc(CC(C)C)cc2)cc1,i
COc1ccc(NCc2cc(=O)n3[nH]c(NCc4ccc(F)cc4)nc3n2)cc1,i
COc1ccc(OC)c(CNC(=O)[C@H]2CCCC[C@H]2C(=O)NC(C)(C)C)c1,i
CCc1cccc(C)c1NS(=O)(=O)c1cc(N2C(=O)CCS2(=O)=O)ccc1OC,i
CCN(CC)CCCNC(=O)C1CCN(c2ccc(-c3ccccc3)nn2)CC1,i
Cc1cc(NC(=O)c2ccc(F)c(F)c2)n(-c2ncnc3c2cnn3-c2cccc(C)c2C)n1,i
CCCCNC(=O)CSC1=NS(=O)(=O)c2ccccc2N1CC,+
COc1ccc(Cl)cc1NCc1nc2nc3c(c(=O)n2[nH]1)CCC3,i
CN(Cc1csc(-c2ccccc2)n1)C(=O)c1c(O)cccc1O,i
Cn1c(=O)c2c(-c3cccc(Br)c3)c(NCc3ccccc3)oc2n(C)c1=O,i
Cc1ccccc1NCc1cc(=O)n2[nH]c(NCc3ccccc3)nc2n1,+
CCc1cc(Sc2ccc(NC(=O)Nc3ccc(C)c(Cl)c3)cc2)n2nc(C)nc2n1,i
Cc1cc(N(C)Cc2ncccc2C)nc(-c2ccccc2)n1,i
COc1cccc(C(=O)Nc2cc(C)nn2-c2ncnc3c2cnn3-c2cccc(C)c2C)c1,i
Cc1ccc(-c2cccc(C(=O)NCCc3cc(=O)[nH]cn3)c2)o1,i
SMILES,FECH block
Cc1cccc(C(=O)Nc2cccc(OCc3cc(=O)n4ccc(C)cc4n3)c2)c1,i
CCOc1ccc(NCc2cc(=O)n3[nH]c(-c4ccc(C(C)(C)C)cc4)nc3n2)cc1,+
CCc1ccccc1NCc1cc(=O)n2[nH]c(NCc3ccccc3Cl)nc2n1,+
O=C(NCCn1c(-c2ccncc2)nc2cccnc21)Nc1ccc(Br)cc1F,i
CCOCCCNc1nc(Nc2ccc(C)c(C)c2)c2cnn(-c3ccccc3)c2n1,i
COc1ncc(-c2nccn2CCCN2CCCC2=O)cn1,i
CC(NC(=O)c1coc2c1C(=O)CCC2)c1cn2ccsc2n1 (centres undefined),i
CCCNC(=O)c1ccccc1NC(=O)CN1c2ccc(C(C)C)cc2-c2ccccc2S1(=O)=O,i
Cc1cc(-c2c(-c3ccccc3)ncn2Cc2c(C)noc2C)n[nH]1,i
CCC(=O)Nc1ccc(S(=O)(=O)NCc2nc3cccnc3n2CCOC)cc1,i
COc1ccccc1-n1cc(C(C)N2Cc3ncccc3C2=O)cn1 (centres undefined),i
COc1ccccc1C1CCN(C(=O)CCC(=O)NC2CCCC2)CC1,i
CSCc1noc(-c2nc3c([nH]2)CC(c2ccc(F)cc2)CNC3=O)n1 (centres undefined),i
COc1ccc(Cl)cc1C(=O)Nc1ccc(Nc2nc(C)cc(N(C)C)n2)cc1,i
COc1ccc(Oc2ccc(C(=O)NCCc3cnc[nH]3)cc2)cc1,+
CCCC1C=CCN1C(=O)c1cc(COc2ccc3c(c2)OCO3)[nH]n1 (centres undefined),i
O=C1CC2(CCN(C(=O)C/C=C/c3ccccc3)CC2)CN1,i
Cc1[nH]c2ccc(CNC(=O)COc3ccc(-n4cnnn4)cc3)cc2c1C,i
CCc1ccc2occ(CC(=O)N3CCNCC3C(=O)N3CCCC3)c2c1 (centres undefined),i
Cc1ccc(Cl)cc1N1CCN(C(=O)c2nc3ccccc3n(C)c2=O)CC1,i
Cc1ccc(-c2ccc(N3CCC(C(=O)NCCCN(C)Cc4ccccc4)CC3)nn2)cc1,i
COc1ccc(N2C(=O)N(CC(=O)NCCc3ccccc3)c3ccccc3S2(=O)=O)cc1OC,i
Cn1nc(C(=O)NCc2ccccc2)c2c1CCN(C(=O)C1CCC1)C2,+
Cc1cnccc1CN(C)C(=O)C1CCCN1S(C)(=O)=O (centres undefined),i
Cc1ccc(NC(=O)CN2CCN(Cc3ccccc3C)S2(=O)=O)cc1C,i
CCN1C(SCC(=O)N(C)c2ccccc2)=NS(=O)(=O)c2ccccc21,+
CCN1C(SCC(=O)Nc2ccc(Cl)cc2F)=NS(=O)(=O)c2ccccc21,+
Cc1cccc(NC(=O)c2ccc(CNc3nc4nc(C)cc(=O)n4[nH]3)cc2)c1,i
CCc1c(C)nc2ncnn2c1Sc1ccc(NC(=O)c2cccc(OC)c2)cc1,i
Cc1cc(N(C)C)nc(N2CCN(S(=O)(=O)c3ccc(F)cc3)CC2)n1,+
